Test [1] can be described thus: CCTE_Shafer_MEA_dev_firing_rate_mean: CCTE's Neural Network Formation Assay for Mean Firing Rate, Shafer Lab (AID 2284031). Put shortly: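 Read-out: spike count/recording length, averaged over active electrodes, then AUC across days 5, 7, 9, 12. Rat cortical cultures on MEA; continuous 12-day exposure, media and treatment renewed DIV 5, 9; DMSO baseline.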
A short description of test [2]: CCTE_Shafer_MEA_dev_per_burst_spike_percent: CCTE's Neural Network Formation Assay for Percent of Spikes in a Burst, Shafer Lab (AID 2284032). Summed up: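 Value is trapezoidal AUC over recordings on days 5, 7, 9 and 12 of the well-mean fraction of spikes falling in single-electrode bursts; rat cortical cultures exposed continuously from plating, treatment renewed DIV 5 and 9, fitted downward against DMSO.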

Test [3] is described as follows: CCTE_Shafer_MEA_dev_active_electrodes_number: CCTE's Neural Network Formation Assay for Number of Active Electrodes, Shafer Lab (AID 2284040; active means hit-call score of the fitted dose curve at least 0.9, where 1 is the maximum). Summed up: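 Developing rat cortical networks on MEAs, exposed DIV 0–12. Value is the AUC of active-electrode counts (≥5 spikes/min) from days 5, 7, 9, 12, relative to DMSO.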
Test [4] in a line: CCTE_Shafer_MEA_dev_burst_rate: CCTE's Neural Network Formation Assay for Burst Rate, Shafer Lab (AID 2284042). Summed up: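 Cells plated, treated day 0; recorded DIV 5, 7, 9, 12; fed and re-treated DIV 5, 9. Endpoint: bursts per recording time, active-electrode well mean, trapezoidal AUC, fitted in decreasing direction against DMSO baseline.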
Test [5] is described as follows: CCTE_Shafer_MEA_dev_per_burst_interspike_interval: CCTE's Neural Network Formation Assay for Burst Interspike Interval, Shafer Lab (AID 2284044). Put shortly: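 Readout is the average time between spikes inside single-electrode bursts, taken as a well mean across bursting electrodes. Cortical neurons from rat developed networks on MEA plates under continuous 12-day exposure; recordings on days 5, 7, 9 and 12 were integrated by trapezoidal AUC.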

Test [6] can be described thus: CCTE_Shafer_MEA_dev_burst_duration_mean: CCTE's Neural Network Formation Assay for Mean Burst Duration, Shafer Lab (AID 2284045). Put shortly:
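Network-formation assay in primary rat cortical neurons; treatment spans twelve days of development. Mean burst duration per well is integrated by trapezoidal AUC and fitted in the loss-of-signal direction against DMSO baseline.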

Test [7] in a line: CCTE_Shafer_MEA_dev_interburst_interval_mean: CCTE's Neural Network Formation Assay for Mean Interburst Interval, Shafer Lab (AID 2284046).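 Further: curve fitted for decrease in interburst interval relative to DMSO.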 Summed up: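 Developing rat cortical networks on 48-well MEAs receive compound from the day of plating. Burst intervals from each active electrode are averaged per well, and AUC over the recording days is fitted in the negative direction against DMSO.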

A short description of test [8]: CCTE_Shafer_MEA_dev_inter_network_spike_interval_mean: CCTE's Neural Network Formation Assay for Mean Inter-network Spike Interval, Shafer Lab (AID 2284047). Put shortly:
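Rat cortical cultures, 1.5 x 10^5 cells/well on 48-well MEA plates; continuous exposure days 0–12, medium and compound refreshed DIV 5, 9. Mean time between consecutive network-spike peaks; AUC across DIV 5/7/9/12; DMSO baseline, negative fitting direction.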

A short description of test [9]: CCTE_Shafer_MEA_dev_network_spike_number: CCTE's Neural Network Formation Assay for Number of Network Spikes, Shafer Lab (AID 2284048). Summed up:
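Extracellular recordings from 16-electrode wells track network formation in rat cortical cultures under continuous treatment from plating. The endpoint is network spike number, expressed as AUC across DIV 5–12 relative to DMSO vehicle.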

The nature of test [10]: CCTE_Shafer_MEA_dev_spike_duration_mean: CCTE's Neural Network Formation Assay for Mean Spike Duration, Shafer Lab (AID 2284051).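 Further: mean network spike duration pooled as area under curve over DIV 5 to 12 recordings.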 Put shortly:
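Readout is the average length of network spikes, clustered firing across electrodes, summed over DIV 5, 7, 9 and 12 as area under the curve. Neurons from rat cortex developed networks on MEA plates under continuous 12-day exposure.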

Test [11] can be described thus: CCTE_Shafer_MEA_dev_network_spike_duration_std: CCTE's Neural Network Formation Assay for Standard Deviation of Network Spike Duration, Shafer Lab (AID 2284052).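 Further: hits are decreases in network spike duration SD versus DMSO vehicle.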 Summed up: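 Read-out is the trapezoidal area-under-the-curve across recordings made on days 5, 7, 9 and 12, fitted in the negative direction against DMSO baseline. Neurons were primary rat cortical cells treated from day 0, with treatment renewed at each feed.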

The nature of test [12]: CCTE_Shafer_MEA_dev_per_network_spike_spike_number_mean: CCTE's Neural Network Formation Assay for Mean Number of Spikes in a Network Spike, Shafer Lab (AID 2284053). Summed up: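 Continuous twelve-day exposure of developing rat cortical networks grown over 16 microelectrodes per well; spontaneous firing is captured at four time points, and the per-network-spike spike number is integrated over development by trapezoidal AUC.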

Test [13] in a line: CCTE_Shafer_MEA_dev_per_network_spike_spike_percent: CCTE's Neural Network Formation Assay for Percent of Spikes in a Network Spike, Shafer Lab (AID 2284054). Put shortly: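 Developing networks of rat cortical neurons are dosed at day 0 and recorded extracellularly four times up to day 12. The endpoint is the area under the curve of percent spikes in network spikes, fitted in the negative direction relative to DMSO.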

A short description of test [14]: CCTE_Shafer_MEA_dev_LDH: CCTE's Lactate Dehydrogenase Assay for Cytotoxicity in the Neural Network Formation Assay, Shafer Lab (AID 2284068; active means hit-call score of the fitted dose curve at least 0.9, where 1 is the maximum;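 further: exposure for twelve days from plating with re-dosing on DIV 5 and 9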). Put shortly:
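Cytotoxicity companion to network-formation recordings: rat cortical neurons received compound over 12 days of development, re-dosed at DIV 5 and 9 feeds. Viability was inferred from LDH enzyme activity relative to DMSO.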

Test [15] can be described thus: CCTE_Shafer_MEA_dev_AB: CCTE's Alamar Blue Assay for Cytotoxicity in the Neural Network Formation Assay, Shafer Lab (AID 2284083; active means hit-call score of the fitted dose curve at least 0.9, where 1 is the maximum;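 further: resazurin reduction fluorescence as viability of cultured neurons; twelve days of exposure from plating with re-dosing on DIV 5 and 9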). Summed up:
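Fluorescent resazurin reduction serves as the viability read-out, with DMSO as negative control and baseline. Cells were primary rat cortical neurons grown on MEA plates and dosed from day 0 to day 12, treatment renewed on DIV 5 and 9.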

Test [16] in a line: CCTE_Shafer_MEA_dev_mutual_information_norm: CCTE's Neural Network Formation Assay for Mutual Information Normalization, Shafer Lab (AID 2284091). Put shortly: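 Exposure of primary rat cortical neurons began at plating and ran to DIV 12, with full media and treatment renewal after DIV 5 and 9 recordings. Mutual information AUC (DIV 5–12) was analysed for loss versus DMSO.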

Test [17] in a line: CCTE_Shafer_MEA_dev_correlation_coefficient_mean: CCTE's Neural Network Formation Assay for Mean Correlation Coefficient, Shafer Lab (AID 2284093). Put shortly:
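Read-out: well-mean correlation coefficient of spike trains between electrode pairs, collapsed over four recording days as trapezoidal area-under-the-curve. Developing rat cortical neuron networks grown on MEAs received test chemical continuously from plating.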

Test [18] in a line: UKN2_HCS_IMR90_neural_migration: University of Konstanz (UKN) Leist Lab Neural Crest Cell Migration Assay in human induced IMR90 Pluripotent Stem Cells (UKN2) (AID 2284204). Conditions: actives raise or lower the signal. Put shortly: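 Using a 96-well stopper format with PLO/laminin/fibronectin coating, neural crest cells from iPSC migrate in cytokine-supplemented N2-S medium; after 24 h, chemicals are applied for a further 24 h, then cells are imaged after dye staining.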

Test [19] in a line: IUF_NPC1b_proliferation_BrdU_72hr: Leibniz Research Institute for Environmental Medicine (IUF) 72-hour Neural Progenitor Cell Bromodeoxyuridine (BrdU) Proliferation Assay (NPC1b) (AID 2284207). Summed up: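 Neural progenitor spheres of human fetal origin are treated for three days; BrdU added for the last 16 h is quantified by luminescence ELISA, with DMSO as baseline and EGF/FGF omission as positive control.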

Test [20] can be described thus: IUF_NPC1a_proliferation_area_72hr: Leibniz Research Institute for Environmental Medicine (IUF) 72-hour Neural Progenitor Cell Proliferation Area Assay (NPC1a) (AID 2284208). Put shortly: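 hNPC spheres (human fetal cortex, GW 16-19), one per poly-Hema U-bottom well; EGF+FGF medium; dosed day 0, no re-dosing; 72 h, 37C, 5% CO2; phase-contrast sphere area; DMSO = baseline; minus-GF = positive ctrl.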

A short description of test [21]: CCTE_Mundy_HCI_Cortical_Synap_Neur_Matur_NeuriteSpotCountPerNeuriteLength: CCTE's Synaptogenesis and Neurite Maturation Assay in rat cortical cells for Neurite Spot Count per Neurite Length, Mundy Lab (AID 2284210). Put shortly: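 Neurite-associated synapse density (synaptophysin puncta per unit neurite length) is measured by fluorescence high-content imaging in rat cortical cultures treated from DIV 7 and fixed at DIV 12, with DMSO as negative control.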

Test [22] in a line: CCTE_Mundy_HCI_Cortical_NOG_NeuriteCount: CCTE's Neurite Outgrowth Assay in rat cortical cells for Neurite Count, Mundy Lab (AID 2284212).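 Further: cells fixed about two days after chemical exposure began.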 Summed up:
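Rat cortical primary cells; compound added 2 h post-plating, 1/10 dilution of working solution. Anti-betaIII-tubulin/AF488 ICC; ArrayScan neurite count vs DMSO.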

The structures appear in SMILES notation. Inconclusive results are not listed. Calls of active or inactive are those of the source. How the source made its calls, unless noted: active means hit-call score of the fitted dose curve at least 0.9, where 1 is the maximum; inactive means score below 0.9.

On to `CC(=O)[O-].[Tl+]`, for which the result in [1], in test [2], in test [3], in test [4], in [5] and in test [6] was inactive. Besides, the result in test [7], in test [8], in test [9], in test [10], in [12] and in [13] was inactive. Also, the outcome in test [14], in test [15], in [16], in test [17] and in test [18] was inactive. The AC50 in test [11] is 12.1 µM (active); in [19] it was 82.1 µM (active); in test [20] it was 76.8 µM (active); in test [21] it was 35.1 µM (active); in test [22], 59.5 µM (active).

By AC50 is commonly meant the concentration at which the activity in the assay is half-maximal.

The values are drawn from PubChem BioAssay (EPA / NIEHS).
